# Source: PubChem BioAssay
# The list is not random: actives were taken first. Their share in the collection is about 1.6%.
# Efflux pump mplx: blocks antifungal efflux pumps in multiplex yeast assay; S. cerevisiae Candida pump triplex, Nile Red efflux; inhibition, % at 10 µM; hit rate 0.44% among 330,000; AID 485275;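 active = plate passing quality check with inhibition over a set limit, or well fluorescence over plate mean plus 4 SD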;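 note: Nile Red retained in pooled yeast measured as flow cytometry median fluorescence; higher means more Nile Red kept so more efflux inhibition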
# Yeast superoxide: lowers age-related superoxide in aged yeast cells; superoxide response (% of plate mean), % at 10 µM; AID 2690; hit rate 0.18% among 330,000; S. cerevisiae aged cells, superoxide DHE fluorescence; active compounds read low;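 active = superoxide response under a set limit, about three screen SD below normal, cut at about 65% in these data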;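 note: yeast aged for seven days with compound at 30 °C before DHE staining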
# ATG4B inhibitor: blocks human ATG4B protease cleavage of LC3 substrate. ATG4B cleavage of LC3-PLA2, NBD-HPC fluorescence, 1 h. hit rate 0.51% among 340,000. inhibition, % at 8.33 µM. Q9Y4P1; in the data active = inhibition above about 40%
# Target sequence (Q9Y4P1 whole entry, looked up): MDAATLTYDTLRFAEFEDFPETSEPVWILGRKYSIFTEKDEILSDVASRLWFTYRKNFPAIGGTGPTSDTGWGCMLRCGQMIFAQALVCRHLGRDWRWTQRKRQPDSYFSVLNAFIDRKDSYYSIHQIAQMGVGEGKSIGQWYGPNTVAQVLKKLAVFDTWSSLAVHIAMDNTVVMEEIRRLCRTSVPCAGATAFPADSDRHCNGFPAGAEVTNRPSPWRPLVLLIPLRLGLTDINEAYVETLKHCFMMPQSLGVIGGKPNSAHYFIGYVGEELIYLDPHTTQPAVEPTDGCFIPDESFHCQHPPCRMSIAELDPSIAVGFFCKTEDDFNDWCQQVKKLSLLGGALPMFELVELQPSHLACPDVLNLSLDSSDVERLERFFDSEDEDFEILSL
# GRK2 inh: blocks RNA aptamer binding to human GRK2; P25098; bead flow cytometry, FAM-aptamer displacement from GRK2; inhibition of aptamer binding, % at 10 µM; hit rate 0.59% among 330,000;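 active = inhibition of aptamer binding above 40%, roughly 3 SD of noise, on plates passing a quality check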;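 note: median bead fluorescence of bound FAM aptamer so fluorescent compounds give negative values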
# GRK2 inh confirm: human GRK2 inhibition confirmation, cherry pick 1; shares compounds with GRK2 inh; bead-bound GRK2, FAM-aptamer displacement, flow cytometry; aptamer displacement, % at 10 µM; hit rate 4% among 2,000;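 active = aptamer displacement above 40%, near three times the noise of non-fluorescent compounds, on plates passing quality checks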;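 note: negative values mostly reflect intrinsic compound fluorescence rather than true enhancement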
# Aptamer quench SP: counter-screen for GRK2 aptamer inhibitors: fluorescent aptamer quenchers | 2,000 tested, under 10 active | AID 504580 | shares compounds with GRK2 inh | fluorescence response (% of DMSO), % at 10 µM | Carboxyfluorescein RNA aptamer on beads, flow cytometry quenching; active compounds read low;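 active = compounds that quench the bead-bound fluorescent RNA probe, cutting fluorescence to under half of the solvent control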;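 note: counterscreen run without GRK2 so only probe quenching by compound is measured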
# GRK2 CP2: human GRK2 inhibition confirmation, cherry pick 2; shares compounds with GRK2 inh; bead-bound GRK2, FAM-aptamer displacement, flow cytometry; inhibition of aptamer binding, % at 10 µM; 360 tested, under 10 active; AID 504782;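 active = inhibition of aptamer binding above 40%, about triple the noise seen with nonglowing compounds, on plates passing quality control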;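 note: negative values mostly come from compounds that fluoresce themselves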
# FAM quench CP2: quenches fluorescent RNA aptamer, GRK2 hit artifact | AID 588494 | fluorescence response vs DMSO, % at 10 µM | 360 tested, under 10 active | carboxyfluorescein RNA aptamer beads, flow cytometry quenching; active compounds read low | shares compounds with GRK2 inh;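 active = response vs DMSO under 50%, meaning signal dropped by over half, treated as fluorescence quencher; inconclusive = no clear call, values can overlap the other calls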;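 note: labelled aptamer on streptavidin beads without GRK2 as a quench counter-screen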
# Numbers stand for hits; . = inactive; ? = inconclusive; / = no result shown.
SMILES,Efflux pump mplx,Yeast superoxide,ATG4B inhibitor,GRK2 inh,GRK2 inh confirm,Aptamer quench SP,others
Cc1nn(C)c(C)c1S(=O)(=O)N1CCCC(C(=O)N2CCN(c3ccccc3)CC2)C1 (configuration not stated),.,.,.,82.0,.,.,
CCOc1ccccc1N(C(=O)Cn1nnnc1-c1ccc(C)o1)C(CC)C(=O)NC(C)(C)C (configuration not stated),.,.,.,97.0,.,.,
CCNc1nc(NCC)n2c(SCC(=O)Nc3ccc(NC(C)=O)cc3)nnc2n1,.,.,.,.,/,/,GRK2 CP2=.;FAM quench CP2=.
CNC(=O)c1ccsc1NC(=O)CS(=O)(=O)c1ccccc1,.,.,.,.,/,/,GRK2 CP2=.;FAM quench CP2=.
COc1ccc(C(=O)NC(Cn2ccnc2)C(C)(C)C)cc1OC1CCN(C(C)C)CC1 (configuration not stated),.,.,.,80.0,/,/,GRK2 CP2=.;FAM quench CP2=.
Cc1cccc(-n2c(C)cc(/C=C3\C(=N)N4N=C(CC(C)C)SC4=NC3=O)c2C)c1,.,.,.,.,/,/,
Cc1cc(N)nc(SCC(=O)N2C(C)CCCC2C)n1 (configuration not stated),.,.,.,50,.,.,
Cc1ccccc1CSc1ccc2nnc(-c3ccccn3)n2n1,.,.,.,.,/,/,
CCC(=O)Nc1nnc(SCC(=O)Nc2ccc3c(c2)OCCO3)s1,.,.,.,68,/,/,GRK2 CP2=.;FAM quench CP2=.
O=[N+]([O-])c1cc(C(F)(F)F)cc([N+](=O)[O-])c1NCCN1CCNCC1,.,.,.,.,/,/,
Cc1ccc(CN2CC(C(=O)N3CCN(S(=O)(=O)c4c(F)cccc4F)CC3)CC2=O)cc1 (configuration not stated),.,.,.,.,/,/,
CCOC(=O)c1nnsc1N,.,.,.,.,/,/,
CCc1ccc(NC(=O)C2C3/C=C\CCCCC32)cc1 (configuration not stated),.,.,.,.,/,/,
CN(C)S(=O)(=O)c1ccc(Nc2nc(C3CC3)nc3c2nnn3Cc2ccccc2Cl)cc1,.,.,.,77.0,/,/,GRK2 CP2=.;FAM quench CP2=?
COc1ccccc1CCNC(=O)c1cccc(S(=O)(=O)NCc2ccccc2)c1,.,.,.,.,/,/,
COc1cc(COc2ccc3c(C)c(CC(=O)O)c(=O)oc3c2C)cc(OC)c1OC,.,.,.,.,/,/,
COc1cccc(C2CC(C(F)(F)F)n3nc(C(=O)Nc4c(C)n(C)n(-c5ccccc5)c4=O)cc3N2)c1 (configuration not stated),.,.,.,.,/,/,
CC1(C)Cc2nc3oc4c(SCC(N)=O)ncnc4c3cc2CO1,.,.,.,.,/,/,
CCCCN(C(=O)c1c(C)noc1C)c1c(N)n(CCCC)c(=O)[nH]c1=O,.,.,.,.,/,/,
COCCNC(=O)c1ccc(CS(=O)(=O)c2ccccc2OC)o1,.,.,.,50.0,.,.,
Cc1cc(/C=N\NC(=O)COc2cccc3cccnc23)c(C)n1-c1ccccc1,.,.,.,.,/,/,
COc1ccc(NS(=O)(=O)c2csc(C(=O)N3CCCC3)c2)c(OC)c1,.,.,.,.,/,/,
CN1C(=O)C2(NCCc3c2[nH]c2ccccc32)c2ccccc21 (configuration not stated),.,.,.,.,/,/,
CCNc1c(NS(=O)(=O)c2ccc(OC)c(Cl)c2)c(=O)oc2ccccc12,.,.,.,69.0,.,.,
CCOc1ccc2nc(NC3=NC(c4ccc(OC)cc4)CC(=O)N3)nc(C)c2c1 (configuration not stated),.,.,.,.,.,.,
SMILES,Efflux pump mplx,Yeast superoxide,ATG4B inhibitor,GRK2 inh,GRK2 inh confirm,Aptamer quench SP,others
COc1ccccc1NS(=O)(=O)c1cc(C(=O)NCC(c2ccco2)N2CCCCC2)ccc1C (configuration not stated),.,.,.,.,/,/,
CCCCSc1nc(O)cc(=O)n1CC,.,.,.,.,/,/,
Cc1ccc(CNC(=O)CN2C(=O)NC(C)(c3cccc(Br)c3)C2=O)cc1 (configuration not stated),.,.,.,56.0,.,.,
CCN(CCNC(=O)C1CCN(c2nnc(-n3cccc3)s2)CC1)c1ccccc1,.,.,.,.,.,.,
Cn1ccnc1C(O)c1cccc(OCc2ccccc2)c1 (configuration not stated),.,.,.,.,/,/,
Oc1ccc(-c2nccc(-c3ccc(Br)cc3)n2)cc1,.,.,.,.,.,.,
Cc1ccc(/C=C2/N=C(c3ccccc3)NNC2=O)cc1,.,.,.,93.0,.,.,
O=C(/C=C/c1ccc(Cl)cc1Cl)N1CCN(c2ccc([N+](=O)[O-])c(N3CCOCC3)c2)CC1,.,.,.,.,/,/,
O=C(Nc1cccc(C(F)(F)F)c1)c1csc(-c2ccncc2)n1,.,.,.,.,/,/,
CC(=O)Nc1ccc2c(c1)nc(CCNC(=O)c1ccccc1)n2C,.,.,.,57.0,.,.,
Cc1c(NC(=O)OCCNC(=O)Nc2ccccc2)sc(=S)n1C,.,.,.,.,/,/,
Cc1ccc(S(=O)(=O)N2CCC[C@H]2C(=O)OCc2nc3ccccc3s2)cc1,/,/,.,/,/,/,
CCC(C(=O)NC1CCCC1)N(C(=O)Cn1nnc(-c2ccc(C)o2)n1)c1ccccc1OC (configuration not stated),.,.,.,.,/,/,
C/C(Cc1ccccc1)=N\NC(=O)CNC(=O)c1ccc(Br)cc1,.,.,.,78,.,.,
COc1ccc(NC(=O)c2ccccc2NC(=O)c2ccccc2)cc1,.,.,.,41.0,/,/,GRK2 CP2=.;FAM quench CP2=.
O=[N+]([O-])c1cc(/C=N/Nc2nc3ccccc3[nH]2)c(O)cc1O,.,.,.,45.0,.,.,
COC(=O)c1cc(Br)c(=O)n(CCN(C(C)C)C(C)C)c1,.,.,.,95.0,.,.,
Cc1ccc(S(=O)(=O)CC(=O)Nc2cc(C)on2)cc1,.,.,.,.,/,/,
CCn1cc(Cl)c(C(=O)Nc2nccs2)n1,/,/,.,/,/,/,
Cc1[nH]ccc(=O)c1OCc1ccccc1,.,.,.,.,/,/,
COc1cc(/C=C/C(=O)Nc2ccc3nc4n(c(=O)c3c2)CCCC4)cc(OC)c1OC,.,.,.,92.0,.,.,
CCOC(=O)c1cc(-c2ccccc2)sc1NC(=O)c1ccc(OC)cc1,.,.,.,.,/,/,
COc1cccc(NC(=O)C(OC(=O)c2ccccc2NS(=O)(=O)c2cccs2)c2ccccc2)c1 (configuration not stated),.,.,.,100.0,.,.,
Cc1noc(/C=C/N(C)C)c1S(=O)(=O)N1CCCC(C(=O)NCc2ccc(Cl)cc2)C1 (configuration not stated),.,.,.,.,/,/,
CC1CCN(C(C(=O)Nc2ccc3c(c2)OCO3)c2ccccc2)CC1 (configuration not stated),.,.,.,43.0,.,.,
CC(=O)c1c(C)[nH]c(C(=O)CN2C(=O)NC(C)(c3ccc(C)cc3)C2=O)c1C (configuration not stated),.,.,.,54.0,.,.,
